This passage reports growth results from PubChem BioAssay (NCI).

Values joined by “and” are separate entries in the source; they are usually repeats but may differ in a detail not shown here. Equal values may be shown once. This is part of a sample that, as a whole, favours compounds with a hit. Of some 83,000 tested, about 20% had one in any assay.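 Percent growth is the endpoint: 0 to 100 indicates growth inhibition (40 means 60% inhibition), 0 means no net growth, and negative values indicate cell death.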 A number with no mark means an inactive call. Active and inactive are the calls of the source. The calls were made as follows: active = growth percent below 10; inactive = the rest.

The test deals with MDA-MB-468 breast. Kind of test: NCI-60 one-dose screen, 48 h (100 = growth as untreated, 0 = no growth, -100 = all killed). The note with it: 10 µM unless noted.
Take `Clc1ccc(Oc2ccc(Nc3ncnc4onc(-c5ccccc5)c34)cc2)c(Cl)c1`: the growth is 95.1%.
For `N#Cc1c(-c2ccccc2)cc(-c2ccccc2)n(CCCCCC(=O)Nc2ccccc2N)c1=O`, the growth was 62.8%.
For `NC1C(N)C(N)C1N` (stereo not given), the growth is 122%.
On to `COc1ccc2c(c1)oc1c(C)c3c(c(C)c12)C(=O)N(N)C3=O`, for which the growth was 59.7%.
The value for `COc1ccc(C2CC(c3cccs3)=NN2c2ccc(S(N)(=O)=O)cc2)cc1` (stereo not given) was 8.49% (active).
The value for `O=C(O)c1ccc(-n2cc(CNc3ccc(C(F)(F)F)cc3)c(-c3ccccc3)n2)cc1` was 102%.
Regarding `CN1CCN(c2ccc(Nc3ncc(Cl)c(NC[C@@H]4CCCO4)n3)cc2)CC1`, the growth is 30.7%.
On to `CCn1cc(-c2ccnc(NCCNS(=O)(=O)c3ccc(Br)cc3)c2)c(-c2cccc(OC)c2)n1`, for which the growth was 60.6%.
With `CC(=O)[C@@H]1CC[C@]2(C(N)=O)CC[C@]3(C)[C@H](CC[C@@H]4[C@@]5(C)CCC(=O)C(C)(C)[C@@H]5CC[C@]43C)[C@@H]12`, the growth is 98.5%.
In the case of `COc1cc(-c2c3c(nc4c2c(C)nn4-c2ccccc2)-c2ccccc2C(=O)C3=O)cc(OC)c1OC`, the growth is 88.9%.
On to `C=CCSSC1N=CNc2nc[nH]c21` (stereo not given), for which the growth is 5.55% (active).
Take `CCO/C=N/C1=C(C#N)C(c2ccc(Cl)cc2)c2sc3c(F)cccc3c2O1` (stereo not given): the growth is 54.3%.
On to `C[C@H]1OCC2(CCN(c3cnc(C(=O)Nc4cc(F)cc5cccnc45)cn3)CC2)[C@H]1N`, for which the growth is -4.2% (active).
As for `O/N=C1\c2ccccc2-c2ccc(F)cc21`, the growth was 9.23% (active).
With `Cn1cc(-c2nn3cc(-c4cccnc4)nc3s2)c2cc(F)ccc21`, the growth is 66.3%.
With `Nc1c(C(=O)O)[nH]c(=O)[nH]c1=O`, the growth is 103%.
With `Clc1ccc2c(NCCCCNc3nc(N4CCCCC4)nc4ccccc34)ccnc2c1`, the growth is 7.06% (active).
For `CCCC(c1nnnn1C1CCCCC1)N1CCN(C(=O)c2ccco2)CC1` (stereo not given), the growth was 15.2%.
Turning to `COc1ccc(C(=O)c2cc(C)c(OC)c(C)c2)cc1OC(=O)CCl`, the growth is 37.7%.
On to `c1ccc(N2CCN(c3nncc4ccccc34)CC2)nc1`, for which the growth was 93.3%.
As to `CCN(CC)CCOc1ccc(/C(=C(\Cl)c2ccccc2)c2ccccc2)cc1`, the growth was -60% (active) and -6.23% (active).
For `CCCCCCN(CCCCCC)c1ccc(/C=C2/SC(=O)N(c3nc(N4CCCC4)nc(N4CCCC4)n3)C2=O)c(C)c1`, the growth is 59%.
Turning to `Cc1cc2nc3c4cc(C#N)ccc4n(CCN(C)C)c3nc2cc1C`, the growth was -41.7% (active).
The value for `Clc1ccc2c(c1)c(-c1ccccc1)nc1nncn12` was 110%; that for `COc1c(N2CC3CCCNC3C2)c(F)cc2c(=O)c(C(=O)N/N=C/c3ccc(Br)cc3)cn(C3CC3)c12` (stereo not given) was 97%.
With `Oc1ccccc1C=Nc1ccccc1N=Cc1ccccc1O.[Cu+2]`, the growth is 47.5%.
For `O=c1[nH]cnc2c1ncn2C1OC(CO)C(O)C1O` (stereo not given), the growth was 123% and 113% and 111%.
On to `COc1ccc(NC(=O)CSc2nc3ccccc3c(=O)n2-c2ccccc2C(F)(F)F)c(OC)c1OC`, for which the growth was 93.2%.
The value for `CC1CC(C(C)(C)C)C(=O)C(C(C)(C)C)C1` (stereo not given) was 99.8%; that for `CC(=O)Nc1ccc2nc3ccc(NC(C)=O)cc3[n+](-c3ccccc3)c2c1` was 104%.
`Cc1ccc(NC(=O)Nc2cccnc2)cc1NC(=O)Nc1cccnc1`: the growth is 71%.
Turning to `O=C(Nc1nc2ccc(F)cc2s1)c1cc(-c2ccc(F)cc2)n2nc(-c3ccccc3)cc2n1`, the growth was 92%.
On to `C=C(C)[C@@H]1CC[C@]2(CN)CC[C@]3(C)[C@H](CC[C@@H]4[C@@]5(C)CCC(=O)NC(C)(C)[C@@H]5CC[C@]43C)[C@@H]12`, for which the growth is 35.5%.
The figure for `C1=Cc2ccccc2N(c2nnc(-c3ccccc3)o2)c2ccccc21` is 98.7%.
As to `COc1ccc2cc(C(C)C(=O)Nc3ccc(S(=O)(=O)Nc4cc(C)on4)cc3)ccc2c1` (stereo not given), the growth was 114%.
For `COc1cc2nc(Cl)nc(Nc3cccc(C4=Nc5c(N)nc(N)nc5NC(c5ccc6c(c5)OCO6)C4)c3)c2cc1OC` (stereo not given), the growth is 81.7%.
With `O=C(N=Nc1c(O)[nH]c2ccccc12)c1oc2ccccc2c1CN1CCN(c2ccccc2)CC1`, the growth was -46% (active).
The figure for `O=C(Nc1ccc(N2CCNCC2)cc1)c1[nH]ncc1Nc1cc(Oc2ccccc2)ncn1` is 34.6%.
The value for `N#Cc1cc2[nH]c3ccc(OC(F)(F)F)cc3c2oc1=O` was 95.2%; that for `O[C@H]1[C@H]2c3cc4c(cc3CN3CCC(=C[C@@H]1O)[C@H]23)OCO4` was 20.7%.
